# Results reported in the supplement of paper PMC10849652.
# Of roughly 7,900 targets only a part is listed; those with a hit were picked by preference. About 0.6% of all pairs of compound and target were hits. A number with no mark means an inactive call.
# Compound: Cn1cc(-c2ccc3c(c2)CCN3C(=O)Cc2cccc(C(F)(F)F)c2)c2c(N)ncnc21
# Experiment: log2 fold change, soluble protein after heating vs DMSO (PISA); higher = thermal stabilisation; K562 cells, 10 uM, 30 min; active = over 0.2 and 3.5 SD of the protein, either way, in both replicates (recomputed)
# Method in brief: (§1)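 Quantification of soluble protein used TMTpro 16plex LC-MS/MS, with channel sums equalised. Samples were the supernatant after 21,000xg for 90 min of pooled aliquots from K562 cells (2×10^6 cells/mL) treated with 10 μM compound for 30 min, heated for 3 min over 48°C-58°C, and extracted in PBS with 0.5% NP-40 at 4°C. Values, from duplicates, describe thermal stability against control samples on a log2 fold-change scale.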
# Sequence of UniProt P23786 (P23786 whole entry, looked up): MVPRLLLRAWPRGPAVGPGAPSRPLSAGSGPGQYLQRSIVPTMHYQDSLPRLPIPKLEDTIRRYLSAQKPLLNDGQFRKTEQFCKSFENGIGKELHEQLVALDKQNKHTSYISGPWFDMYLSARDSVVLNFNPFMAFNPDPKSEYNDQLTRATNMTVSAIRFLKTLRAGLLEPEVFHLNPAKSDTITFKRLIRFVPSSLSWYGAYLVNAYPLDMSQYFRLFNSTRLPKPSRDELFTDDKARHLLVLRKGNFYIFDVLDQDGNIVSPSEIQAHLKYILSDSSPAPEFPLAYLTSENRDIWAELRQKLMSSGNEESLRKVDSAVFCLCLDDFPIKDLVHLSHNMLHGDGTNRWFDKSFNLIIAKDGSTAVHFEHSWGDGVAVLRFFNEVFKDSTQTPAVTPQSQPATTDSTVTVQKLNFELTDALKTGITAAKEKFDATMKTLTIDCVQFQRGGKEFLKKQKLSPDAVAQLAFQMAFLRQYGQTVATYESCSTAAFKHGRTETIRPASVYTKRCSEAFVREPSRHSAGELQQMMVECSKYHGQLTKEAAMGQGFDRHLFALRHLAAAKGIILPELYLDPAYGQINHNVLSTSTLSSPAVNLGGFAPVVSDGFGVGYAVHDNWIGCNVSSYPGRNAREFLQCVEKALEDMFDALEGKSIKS
# Sequence of UniProt Q9NYV4 (Q9NYV4 whole entry, looked up): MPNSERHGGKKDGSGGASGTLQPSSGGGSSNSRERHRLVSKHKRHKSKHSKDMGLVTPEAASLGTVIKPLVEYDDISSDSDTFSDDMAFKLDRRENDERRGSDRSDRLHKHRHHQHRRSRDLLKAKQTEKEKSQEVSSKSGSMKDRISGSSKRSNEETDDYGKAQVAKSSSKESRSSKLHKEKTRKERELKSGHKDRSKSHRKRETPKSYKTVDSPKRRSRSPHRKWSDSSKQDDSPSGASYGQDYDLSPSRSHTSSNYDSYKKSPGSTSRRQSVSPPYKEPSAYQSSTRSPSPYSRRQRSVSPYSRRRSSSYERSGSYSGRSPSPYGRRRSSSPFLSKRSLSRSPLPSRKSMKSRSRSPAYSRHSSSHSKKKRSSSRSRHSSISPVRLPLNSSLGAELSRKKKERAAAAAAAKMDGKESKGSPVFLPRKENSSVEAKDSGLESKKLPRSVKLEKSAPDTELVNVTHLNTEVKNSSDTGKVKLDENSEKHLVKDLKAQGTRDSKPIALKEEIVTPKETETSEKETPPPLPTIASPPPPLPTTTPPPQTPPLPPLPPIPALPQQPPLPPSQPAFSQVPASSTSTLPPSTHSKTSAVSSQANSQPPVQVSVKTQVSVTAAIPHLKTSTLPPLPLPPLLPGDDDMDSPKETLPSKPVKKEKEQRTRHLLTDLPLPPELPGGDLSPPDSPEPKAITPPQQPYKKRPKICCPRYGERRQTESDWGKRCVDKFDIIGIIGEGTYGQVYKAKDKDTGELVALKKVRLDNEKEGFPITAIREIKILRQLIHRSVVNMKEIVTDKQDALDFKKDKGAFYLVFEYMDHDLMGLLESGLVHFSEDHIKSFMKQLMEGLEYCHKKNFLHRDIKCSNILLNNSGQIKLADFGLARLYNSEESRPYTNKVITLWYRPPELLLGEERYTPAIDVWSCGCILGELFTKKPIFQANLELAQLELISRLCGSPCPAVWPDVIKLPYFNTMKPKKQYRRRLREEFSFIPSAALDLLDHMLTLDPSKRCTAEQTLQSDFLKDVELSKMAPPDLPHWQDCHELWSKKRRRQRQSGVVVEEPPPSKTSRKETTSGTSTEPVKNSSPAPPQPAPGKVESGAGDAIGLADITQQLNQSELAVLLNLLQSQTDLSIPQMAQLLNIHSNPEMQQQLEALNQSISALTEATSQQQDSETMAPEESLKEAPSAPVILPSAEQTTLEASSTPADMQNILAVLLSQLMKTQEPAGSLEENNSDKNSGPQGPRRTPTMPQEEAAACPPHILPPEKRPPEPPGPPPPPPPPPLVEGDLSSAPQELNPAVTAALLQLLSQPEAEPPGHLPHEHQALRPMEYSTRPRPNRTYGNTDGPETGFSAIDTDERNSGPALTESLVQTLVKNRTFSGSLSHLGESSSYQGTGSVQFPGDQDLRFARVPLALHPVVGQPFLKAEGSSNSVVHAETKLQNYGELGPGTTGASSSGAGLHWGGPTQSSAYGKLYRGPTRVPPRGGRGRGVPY
# Sequence of UniProt Q12996 (Q12996 whole entry, looked up): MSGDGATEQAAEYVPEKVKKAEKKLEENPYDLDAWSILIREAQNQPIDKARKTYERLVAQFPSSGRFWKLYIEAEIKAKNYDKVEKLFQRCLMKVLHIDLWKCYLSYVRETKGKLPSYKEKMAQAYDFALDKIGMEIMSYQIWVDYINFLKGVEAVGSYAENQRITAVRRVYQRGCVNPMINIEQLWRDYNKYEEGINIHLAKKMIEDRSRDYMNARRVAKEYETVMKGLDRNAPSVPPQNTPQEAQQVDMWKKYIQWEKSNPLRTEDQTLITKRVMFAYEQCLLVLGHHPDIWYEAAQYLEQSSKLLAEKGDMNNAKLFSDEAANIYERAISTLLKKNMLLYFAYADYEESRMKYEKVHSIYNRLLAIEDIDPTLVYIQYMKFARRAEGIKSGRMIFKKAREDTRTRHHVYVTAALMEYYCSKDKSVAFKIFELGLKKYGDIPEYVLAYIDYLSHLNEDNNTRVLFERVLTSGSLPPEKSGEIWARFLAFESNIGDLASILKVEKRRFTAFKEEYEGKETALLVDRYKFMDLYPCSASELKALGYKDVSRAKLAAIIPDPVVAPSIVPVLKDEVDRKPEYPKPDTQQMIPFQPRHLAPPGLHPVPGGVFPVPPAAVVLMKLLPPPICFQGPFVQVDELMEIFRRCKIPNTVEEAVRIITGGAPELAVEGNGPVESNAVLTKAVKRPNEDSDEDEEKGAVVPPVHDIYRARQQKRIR
# Sequence of UniProt P83916 (P83916 whole entry, looked up): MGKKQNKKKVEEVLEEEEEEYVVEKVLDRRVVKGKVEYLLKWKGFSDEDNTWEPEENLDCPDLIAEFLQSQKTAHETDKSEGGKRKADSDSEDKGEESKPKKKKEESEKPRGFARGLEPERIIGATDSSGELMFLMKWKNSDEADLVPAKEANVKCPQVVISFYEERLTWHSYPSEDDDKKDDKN
# Sequence of UniProt Q9Y6H1 (Q9Y6H1 whole entry, looked up): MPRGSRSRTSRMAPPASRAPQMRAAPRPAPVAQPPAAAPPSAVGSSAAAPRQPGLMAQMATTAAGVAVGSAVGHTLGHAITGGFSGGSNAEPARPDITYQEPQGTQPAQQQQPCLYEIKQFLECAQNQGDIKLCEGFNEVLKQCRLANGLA
# Sequence of UniProt P48509 (P48509 whole entry, looked up): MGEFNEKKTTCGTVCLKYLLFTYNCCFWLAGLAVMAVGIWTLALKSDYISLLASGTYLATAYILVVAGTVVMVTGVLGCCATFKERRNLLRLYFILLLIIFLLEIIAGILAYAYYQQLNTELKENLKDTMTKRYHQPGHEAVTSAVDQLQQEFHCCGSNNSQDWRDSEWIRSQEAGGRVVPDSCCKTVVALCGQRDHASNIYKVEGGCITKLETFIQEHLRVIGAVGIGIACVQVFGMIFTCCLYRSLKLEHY
# Sequence of UniProt O75390 (O75390 whole entry, looked up): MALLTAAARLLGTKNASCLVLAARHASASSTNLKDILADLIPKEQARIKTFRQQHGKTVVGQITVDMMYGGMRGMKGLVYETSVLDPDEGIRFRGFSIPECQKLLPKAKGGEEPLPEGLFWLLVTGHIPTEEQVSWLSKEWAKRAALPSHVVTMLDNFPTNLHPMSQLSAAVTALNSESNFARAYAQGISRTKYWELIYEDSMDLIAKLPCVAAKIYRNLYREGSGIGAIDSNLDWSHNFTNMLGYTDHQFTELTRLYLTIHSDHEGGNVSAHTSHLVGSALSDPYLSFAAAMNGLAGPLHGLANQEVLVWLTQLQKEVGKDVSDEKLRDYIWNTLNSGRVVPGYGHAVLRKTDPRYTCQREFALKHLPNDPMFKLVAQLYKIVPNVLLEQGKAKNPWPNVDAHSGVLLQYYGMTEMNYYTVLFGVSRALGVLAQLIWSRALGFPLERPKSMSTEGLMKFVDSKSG
# Sequence of UniProt Q92851 (Q92851 whole entry, looked up): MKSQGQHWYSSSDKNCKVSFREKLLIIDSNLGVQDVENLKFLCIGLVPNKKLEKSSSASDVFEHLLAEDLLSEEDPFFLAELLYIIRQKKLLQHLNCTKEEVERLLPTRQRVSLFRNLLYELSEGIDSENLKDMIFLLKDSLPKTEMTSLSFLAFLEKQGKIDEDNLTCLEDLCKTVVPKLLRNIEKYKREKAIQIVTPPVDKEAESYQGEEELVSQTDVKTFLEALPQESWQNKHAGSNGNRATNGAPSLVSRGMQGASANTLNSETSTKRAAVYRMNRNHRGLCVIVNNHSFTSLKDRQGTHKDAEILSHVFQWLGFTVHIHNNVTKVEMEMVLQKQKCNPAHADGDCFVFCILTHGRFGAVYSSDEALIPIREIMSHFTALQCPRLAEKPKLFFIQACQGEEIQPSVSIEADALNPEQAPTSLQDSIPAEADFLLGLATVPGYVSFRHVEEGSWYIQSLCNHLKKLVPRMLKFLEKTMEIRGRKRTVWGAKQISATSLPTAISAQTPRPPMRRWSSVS
# Sequence of UniProt P20674 (P20674 whole entry, looked up): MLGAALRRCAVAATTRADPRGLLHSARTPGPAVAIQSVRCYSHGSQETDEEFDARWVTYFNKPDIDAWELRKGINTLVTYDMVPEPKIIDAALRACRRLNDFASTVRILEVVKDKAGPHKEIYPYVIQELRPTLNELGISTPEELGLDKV
# Sequence of UniProt P05937 (P05937 whole entry, looked up): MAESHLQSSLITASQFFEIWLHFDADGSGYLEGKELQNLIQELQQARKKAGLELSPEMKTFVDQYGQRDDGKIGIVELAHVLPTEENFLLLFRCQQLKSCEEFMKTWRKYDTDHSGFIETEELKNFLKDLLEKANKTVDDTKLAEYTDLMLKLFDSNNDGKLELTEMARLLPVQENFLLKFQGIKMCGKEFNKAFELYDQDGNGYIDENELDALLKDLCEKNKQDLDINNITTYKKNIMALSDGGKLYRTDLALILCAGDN
row,Target,log2 fold change
1,CASP10 isoform 4 (UniProt Q92851),-0.044
2,CPT2 (UniProt P23786),0.268
3,CBX1 (UniProt P83916),-0.034
4,CD151 (UniProt P48509),0.025
5,CS (UniProt O75390),0.075
6,CSTF3 (UniProt Q12996),-0.009
7,CAD (UniProt P27708),-0.012
8,CCAR2 isoform 2 (UniProt Q8N163),-0.009
9,COX5A (UniProt P20674),0.109
10,CDK12 (UniProt Q9NYV4),-0.484
11,CHCHD2 (UniProt Q9Y6H1),0.116
12,CALB1 (UniProt P05937),0.013

# Compound: Cn1cc(-c2ccc3nnc(C(F)(F)c4ccc5ncccc5c4)n3n2)cn1
# Experiment: as above
# Method in brief: as §1
row,Target,log2 fold change
1,C9orf72 (UniProt Q96LT7),-0.05
2,CDK13 (UniProt Q14004),-0.098
3,CTBS (UniProt Q01459),0.162
4,CCNB1 (UniProt P14635),0.003
5,COMT (UniProt P21964),0.031
6,CEPT1 (UniProt Q9Y6K0),-0.014
7,COPS4 (UniProt Q9BT78),0.003
8,COASY isoform 2 (UniProt Q13057),-0.062
9,CNOT1 (UniProt A5YKK6),-0.035
10,CETN3 (UniProt O15182),-0.006
11,CPSF6 isoform 2 (UniProt Q16630),-0.008
12,CASTOR2 (UniProt A6NHX0),-0.032
13,CASC3 (UniProt O15234),-0.069
14,"CLUH, A0A494C0R8",0.532 (active)
15,CLTB (UniProt P09497),-0.019
16,CLCN3 isoform 2 (UniProt P51790),0.027
17,CDC123 (UniProt O75794),-0.04
18,CD55 isoform 7 (UniProt P08174),-0.012

row,Target,log2 fold change
1,CLUH (UniProt O75153),0.478 (active)
2,CSNK1A1 (UniProt P48729),-0.055
3,CNTN4 (UniProt Q8IWV2),0.032
4,CDC42BPA isoform 6 (UniProt Q5VT25),0.008
5,CDK5RAP1 (UniProt Q96SZ6),0.017
6,CASP10 isoform 4 (UniProt Q92851),0.063
7,CPT2 (UniProt P23786),0.265
8,CBX1 (UniProt P83916),0.011
9,CD151 (UniProt P48509),-0.002
10,CS (UniProt O75390),0.083
11,CSTF3 (UniProt Q12996),-0.01
12,CAD (UniProt P27708),-0.097
13,CCAR2 isoform 2 (UniProt Q8N163),0.042
14,COX5A (UniProt P20674),0.422 (active)
15,CDK12 (UniProt Q9NYV4),-0.123
16,CHCHD2 (UniProt Q9Y6H1),-0.02
17,CALB1 (UniProt P05937),0.046

# Compound: Cn1cncc1[C@@](N)(c1ccc(Cl)cc1)c1ccc2c(c1)c(-c1cccc(Cl)c1)cc(=O)n2C [tipifarnib]
# Experiment: as above
# Method in brief: as §1
row,Target,log2 fold change
1,C9orf72 (UniProt Q96LT7),0.033
2,CDK13 (UniProt Q14004),0.069
3,CTBS (UniProt Q01459),0.091
4,CCNB1 (UniProt P14635),0.02
5,COMT (UniProt P21964),0.002
6,CEPT1 (UniProt Q9Y6K0),-0.055
7,COPS4 (UniProt Q9BT78),-0.012
8,COASY isoform 2 (UniProt Q13057),-0.102
9,CNOT1 (UniProt A5YKK6),-0.061
10,CETN3 (UniProt O15182),0.086
11,CPSF6 isoform 2 (UniProt Q16630),0.031
12,CASTOR2 (UniProt A6NHX0),-0.311
13,CASC3 (UniProt O15234),0.004
14,"CLUH, A0A494C0R8",0.145
15,CLTB (UniProt P09497),-0.006
16,CLCN3 isoform 2 (UniProt P51790),0.004
17,CDC123 (UniProt O75794),-0.031
18,CD55 isoform 7 (UniProt P08174),-0.027

row,Target,log2 fold change
1,CLUH (UniProt O75153),-0.022
2,CSNK1A1 (UniProt P48729),0.022
3,CNTN4 (UniProt Q8IWV2),-0.097
4,CDC42BPA isoform 6 (UniProt Q5VT25),-0.185
5,CDK5RAP1 (UniProt Q96SZ6),0.031
6,CASP10 isoform 4 (UniProt Q92851),0.119
7,CPT2 (UniProt P23786),-0.076
8,CBX1 (UniProt P83916),-0.039
9,CD151 (UniProt P48509),-0.076
10,CS (UniProt O75390),-0.033
11,CSTF3 (UniProt Q12996),0.009
12,CAD (UniProt P27708),-0.032
13,CCAR2 isoform 2 (UniProt Q8N163),0.011
14,COX5A (UniProt P20674),0.103
15,CDK12 (UniProt Q9NYV4),0.156
16,CHCHD2 (UniProt Q9Y6H1),-0.06
17,CALB1 (UniProt P05937),0
